# From PubChem BioAssay (NCI)
# The panel holds about 79,000 compounds, 15% with a hit somewhere; the sample as a whole holds those more often. A number with no mark means an inactive call. Calls of active or inactive are those of the source. Rule as the data show it: active = growth inhibition above about 70%; inactive = the rest.
# Legend:
# [1] = NCI Yeast Anticancer Drug Screen. Data for the rad52 strain (AID 147);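 also: 0% = growth of vehicle-treated control cultures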; details: S. cerevisiae rad52 mutant growth inhibition, stronger effect = higher value
# Procedure, shortened: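 Vehicle-treated cultures served as the reference for growth inhibition of compound-exposed yeast bearing a DNA repair mutation.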
# [2] = NCI Yeast Anticancer Drug Screen. Data for the rad50EPP+ strain (AID 151);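 also: 0% = growth of vehicle-treated control cultures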; details: S. cerevisiae rad50 mutant strain, stronger effect = higher value
# Procedure, shortened: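 In this screen, rad50EPP+ yeast were exposed to compounds. Growth inhibition was scored against vehicle-treated controls.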
# [3] = NCI Yeast Anticancer Drug Screen. Data for the mec2-1 strain (AID 157); details: S. cerevisiae mec2-1 strain, stronger effect = higher value
# Procedure, shortened: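 Vehicle-treated cultures served as reference for growth inhibition of compound-exposed mec2-1 yeast.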
# [4] = NCI Yeast Anticancer Drug Screen. Data for the rad14 strain (AID 159);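 also: 0% = growth of vehicle-treated control cultures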; details: S. cerevisiae rad14 strain growth inhibition, stronger effect = higher value
# Procedure, shortened: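 Here, inhibition of yeast growth was measured after compound exposure, using a strain with a genetic defect in DNA damage repair and vehicle-treated cultures as the reference.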
# [5] = NCI Yeast Anticancer Drug Screen. Data for the sgs1 mgt1 strain (AID 161);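 also: 0% = growth of cultures given vehicle only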; details: S. cerevisiae sgs1 mgt1 strain, stronger effect = higher value
# Procedure, shortened: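 Read-out: growth inhibition vs vehicle controls. Cells: mutant yeast strain deficient in DNA damage repair.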
# [6] = NCI Yeast Anticancer Drug Screen. Data for the CLN2oe strain (AID 163);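 also: 0% = growth of vehicle-only control cultures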; details: S. cerevisiae CLN2oe strain, stronger effect = higher value
# Procedure, shortened: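 Inhibition relative to vehicle-treated yeast is reported. Cells: strain with genetic alteration in cell-cycle control, grown with compound.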
# [7] = NCI Yeast Anticancer Drug Screen. Data for the cln2 rad14 strain (AID 165);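 also: 0% = growth equal to vehicle treated cultures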; details: S. cerevisiae cln2 rad14 strain, stronger effect = higher value
# Procedure, shortened: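 Each compound was tested on cln2 rad14 yeast. Inhibition of growth was calculated against vehicle-exposed controls.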
# [8] = NCI Yeast Anticancer Drug Screen. Data for the bub3 strain (AID 167); details: S. cerevisiae bub3 mutant strain, stronger effect = higher value
# Procedure, shortened: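 Whole-cell yeast assay. The mutant strain was incubated with compounds, and growth inhibition was determined by comparison with vehicle-treated cells.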
# [9] = NCI Yeast Anticancer Drug Screen. Data for the wt2 strain (AID 169);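 also: 0% = growth of vehicle-treated yeast cultures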; details: S. cerevisiae wt2 strain growth inhibition, stronger effect = higher value
# Procedure, shortened: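 Inhibition of yeast growth was determined after compound treatment, normalised to controls receiving only vehicle.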
# [10] = NCI Yeast Anticancer Drug Screen. Data for the mlh1 strain (AID 171);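 also: 0% = growth of vehicle-treated control cultures of the same strain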; details: S. cerevisiae mlh1 strain growth inhibition, stronger effect = higher value
# Procedure, shortened: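 Vehicle-normalised growth inhibition of a repair- or checkpoint-altered yeast strain following compound treatment.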
# [11] = NCI Yeast Anticancer Drug Screen. Data for the sgs1 strain (AID 173);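 also: 0% = growth of vehicle-only control cultures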; details: S. cerevisiae sgs1 mutant, stronger effect = higher value
# Procedure, shortened: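 Screen format: yeast with repair or checkpoint alterations, compound exposure, growth read relative to vehicle.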
# [12] = NCI Yeast Anticancer Drug Screen. Data for the mlh1 rad18 strain (AID 175); details: S. cerevisiae mlh1 rad18 strain growth inhibition, stronger effect = higher value
# Procedure, shortened: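 Vehicle-treated cultures served as the reference for growth inhibition in a yeast strain carrying DNA damage repair alterations exposed to each compound.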
# [13] = at 5.0 µM (retest, dose inferred, filed as 0.5)
# [14] = at 50.0 µM (retest, dose inferred, filed as 5.0)
structure (smiles),measurement,setting,value
Cc1ccc(N=Nc2ccc(O)c(C)c2)cc1,growth inhibition,[1]; at 1.2 µM,6%
same,growth inhibition,[1]; at 3.7 µM,10%
same,growth inhibition,[1]; at 11.0 µM,88% (active)
same,growth inhibition,[1]; at 33.0 µM,98% (active)
same,growth inhibition,[1]; at 100.0 µM,87% (active)
same,growth inhibition,[2]; at 1.2 µM,20%
same,growth inhibition,[2]; at 3.7 µM,39%
same,growth inhibition,[2]; at 11.0 µM,53%
same,growth inhibition,[2]; at 33.0 µM,96% (active)
same,growth inhibition,[2]; at 100.0 µM,82% (active)
same,growth inhibition,[3]; at 1.2 µM,10%
same,growth inhibition,[3]; at 3.7 µM,11%
same,growth inhibition,[3]; [13],52%
same,growth inhibition,[3]; at 11.0 µM,80% (active)
same,growth inhibition,[3]; at 33.0 µM,97% (active)
same,growth inhibition,[3]; [14],66%
same,growth inhibition,[3]; at 50.0 µM,92.5% (active)
same,growth inhibition,[3]; at 100.0 µM,79% (active)
same,growth inhibition,[4]; at 1.2 µM,4%
same,growth inhibition,[4]; at 3.7 µM,-7%
same,growth inhibition,[4]; at 11.0 µM,68%
same,growth inhibition,[4]; at 33.0 µM,96% (active)
same,growth inhibition,[4]; at 100.0 µM,89% (active)
same,growth inhibition,[5]; [13],-16%
same,growth inhibition,[5]; [14],91% (active)
same,growth inhibition,[5]; at 50.0 µM,92.5% (active)
same,growth inhibition,[6]; at 1.2 µM,-2%
same,growth inhibition,[6]; at 3.7 µM,-18%
same,growth inhibition,[6]; at 11.0 µM,97% (active)
same,growth inhibition,[6]; at 33.0 µM,97% (active)
same,growth inhibition,[6]; at 100.0 µM,78% (active)
same,growth inhibition,[7]; [13],32%
same,growth inhibition,[7]; [14],94% (active)
same,growth inhibition,[7]; at 50.0 µM,92.2% (active)
same,growth inhibition,[8]; at 1.2 µM,-6%
same,growth inhibition,[8]; at 3.7 µM,-7%
same,growth inhibition,[8]; [13],2%
same,growth inhibition,[8]; at 11.0 µM,95% (active)
same,growth inhibition,[8]; at 33.0 µM,97% (active)
same,growth inhibition,[8]; [14],95% (active)
same,growth inhibition,[8]; at 50.0 µM,91.3% (active)
same,growth inhibition,[8]; at 100.0 µM,84% (active)
same,growth inhibition,[9]; at 1.2 µM,5%
same,growth inhibition,[9]; at 3.7 µM,14%
same,growth inhibition,[9]; at 11.0 µM,91% (active)
same,growth inhibition,[9]; at 33.0 µM,98% (active)
same,growth inhibition,[9]; at 100.0 µM,79% (active)
same,growth inhibition,[10]; at 1.2 µM,19%
same,growth inhibition,[10]; at 3.7 µM,10%
same,growth inhibition,[10]; at 11.0 µM,91% (active)
same,growth inhibition,[10]; at 33.0 µM,97% (active)
same,growth inhibition,[10]; at 100.0 µM,80% (active)
same,growth inhibition,[11]; at 1.2 µM,28%
same,growth inhibition,[11]; at 3.7 µM,26%
same,growth inhibition,[11]; at 11.0 µM,90% (active)
same,growth inhibition,[11]; at 33.0 µM,98% (active)
same,growth inhibition,[11]; at 100.0 µM,85% (active)
same,growth inhibition,[12]; [13],37%
same,growth inhibition,[12]; [14],51%
same,growth inhibition,[12]; at 50.0 µM,91.9% (active)
